The structures appear in SMILES notation. Screen size: about 150,000 compounds; about 540 (0.36%) showed an effect of 50% or more. The entries come from a sample that favours strong results as a whole.

These results are taken from ChEMBL document CHEMBL4888484, “Replenishing the malaria drug discovery pipeline: Screening and hit evaluation of the MMV Hit Generation Library 1 (HGL1) against asexual blood stage Plasmodium falciparum ,using a nano luciferase reporter read-out” (2022).

The assay deals with Plasmodium falciparum. Put plainly: Primary screen in NF54 nanoGlo assay, in single point, at 2uM, 72h; a lower Z score goes with more inhibition. The class given is functional, Erythrocyte. As to conditions: timepoint 72 hour.
Consider `COc1ccccc1N1CCN(C(=O)[C@H](C)n2ccnc2)CC1`, for which the “% Inhibition” value was -19% and the Z score was 2.94.
Regarding `CCc1cccc2c(C3=CCN(C(=O)Nc4cn[nH]c4)CC3)c[nH]c12`, the “% Inhibition” value is recorded as -8% and the Z score worked out at 1.44.
For `COCCN1CC[C@H](CN(C)S(=O)(=O)Cc2ccc(Cl)cc2)C1`, the “% Inhibition” value turned out to be -6% and the Z score is listed as 1.12.
With `O=C(NCCn1c(=O)[nH]c2ccsc2c1=O)c1ccccc1Cl`, the “% Inhibition” value is -10% and the Z score was found to be 1.7.
With `O=C(Nc1onc2c1CCC2)c1ccc2ncsc2c1`, the “% Inhibition” value is reported as 0% and the Z score was found to be 0.01.
`COc1ccc(F)cc1S(=O)(=O)N1CCc2noc(N)c2C1`: the “% Inhibition” value is recorded as 72% and the Z score is -5.81.
In the case of `Cc1cc(NC(=O)C(=O)NC2CC(C)CC(C)(C)C2)n(-c2nc3c(c(=O)[nH]2)CCC3)n1` (centres undefined), the “% Inhibition” value amounted to 85% and the Z score was -13.4.
The corresponding values for `CCOC(=O)N1CCC(n2ccnc2-c2nccn2C(C)C)CC1` are -11% and 1.32.
Take `CCC(C)NCC(O)Cn1c(-c2ccccc2)c(-c2ccccc2)c2cc(C)ccc21` (centres undefined): the “% Inhibition” value is listed as 93% and the Z score was -10.06.
As for `CN(Cc1cccnc1)C(=O)c1csc(NC(=O)c2ccc(Cl)cc2Cl)n1`, the “% Inhibition” value is -12% and the Z score is on record as 1.69.
`CC(C)C(=O)Nc1ccc(-c2cc(-c3ccc(NC(=O)C(C)C)cc3)nc(-c3ccncc3)n2)cc1`: the “% Inhibition” value is 38% and the Z score is -10.15.
Take `CC1(C)C2CCC1(C)C(OC(=O)CN1CCCCCC1)C2` (centres undefined): the “% Inhibition” value is reported as 0% and the Z score was -0.02.
For the compound `CC(C)(C)[C@H]1CCc2c(sc(NC(=O)C3(F)C(F)(F)C(F)(F)C(F)(F)C(F)(F)C3(F)F)c2C#N)C1`, the “% Inhibition” value was 77% and the Z score is -6.03.
In the case of `CCS(=O)(=O)Nc1ccnn1[C@@H](C)C1CC1`, the “% Inhibition” value worked out at 3% and the Z score is on record as -0.45.
In the case of `Cc1ccc(S(=O)(=O)c2cn(CC(=O)Nc3ccc(C)c(C)c3)c3nc(C)ccc3c2=O)cc1`, the “% Inhibition” value is -12% and the Z score amounted to 1.24.
Take `Oc1cc(C(F)(F)F)c2cc3c(cc2n1)OCO3`: the “% Inhibition” value is given as 30% and the Z score was -3.35.
As for `CCOc1cc(CNc2cccc3ccccc23)cc(Br)c1OCC(=O)NC(C)(C)C`, the “% Inhibition” value is listed as 56% and the Z score is reported as -9.96.
In the case of `CCc1ccccc1C(=O)OCc1nccn1C`, the “% Inhibition” value is reported as -3% and the Z score stood at 0.26.
Regarding `O=C(CCc1ccccc1)N[C@H]1CC[C@H](Oc2ncc(F)cn2)CC1`, the “% Inhibition” value is -10% and the Z score was 1.77.
Turning to `CCC(=O)N(Cc1cccc(F)c1)c1ccc(CC(=O)NCCN2CCCC2)cc1`, the “% Inhibition” value came out at -2% and the Z score is given as 0.24.
Turning to `Cc1nn(C2CCCC2)c2nc(-c3cccs3)[nH]c12`, the “% Inhibition” value is -10% and the Z score stood at 1.39.
On to `Cc1cc(OC[C@@H](O)CNC(C)C)cc(C)c1Cl`, for which the “% Inhibition” value is -7% and the Z score was 1.4.
As to `Oc1ccccc1-c1cc(-c2ccccc2)c2c(ccc3ccccc32)n1`, the “% Inhibition” value is on record as -5% and the Z score is given as 0.64.
For `Cn1nccc1[C@@H]1CN(C(=O)Nc2nsc3ccccc23)CCO1`, in that order: -5% and 0.53.
Turning to `N[C@H]1COc2ccc(Br)cc2C1=O`, the “% Inhibition” value was found to be 73% and the Z score is 0.56.
For `Cc1cc(C)c2c(c1)N(C(=O)Cc1cnccc1C)CCO2`, the “% Inhibition” value amounted to -7% and the Z score is recorded as 0.88.
`Cc1cc([C@H](Nc2ccccn2)c2ccccc2)c(NC(=O)c2ccccc2)s1`: the “% Inhibition” value is reported as 31% and the Z score is -0.7.
The corresponding values for `CC[n+]1c(/C=C/N(C)c2ccccc2)oc2ccccc21` are 80% and -10.29.
Turning to `Cn1cccc1CN(C(=O)c1cc2ccccc2[nH]1)C1CC1`, the “% Inhibition” value is given as -5% and the Z score turned out to be 1.
On to `Cn1nccc1CNC(CO)CC(O)C(C)(C)C` (centres undefined), for which the “% Inhibition” value is given as -3% and the Z score is given as 0.38.
With `COC(=O)c1ccc(C)c(NC(=O)c2cn(C)cn2)c1O`, the “% Inhibition” value turned out to be -2% and the Z score is on record as 0.17.
Take `O=S(=O)(c1ccccc1)N1CCC(OCCOc2cccnc2)CC1`: the “% Inhibition” value is on record as -7% and the Z score amounted to 1.14.
On to `O=C(CN1CCN(CC(=O)c2ccccc2)CC1)c1ccccc1`, for which the “% Inhibition” value was 0% and the Z score is -0.02.
Consider `O=S(=O)(c1cccc(Cl)c1)N1CCc2nc(N3CCCCC3)nc(Oc3ccccc3)c2C1`, for which the “% Inhibition” value is recorded as 53% and the Z score was -13.31.
On to `Cn1nc2c(c1C(=O)NCc1csc(N)n1)CCCC2`, for which the “% Inhibition” value was 5% and the Z score was -0.77.
The corresponding values for `CC(C)(C)[C@H]1CCc2c(sc(NC(=O)CN3CCCC3)c2C#N)C1` are 10% and -1.29.
In the case of `C[n+]1cnc(-c2ccccc2)cc1-c1ccccc1`, the “% Inhibition” value is 1% and the Z score stood at -0.07.
In the case of `Cc1ccc(C(=O)Nc2cc(C(=O)N3CCCCC3C)cc(C(=O)N3CCCCC3C)c2)cc1` (centres undefined), the “% Inhibition” value was 6% and the Z score was -0.87.
`O=C1Cc2cc(S(=O)(=O)Nc3ccccc3C(=O)NCc3ccco3)ccc2N1`: the “% Inhibition” value is reported as -32% and the Z score is 3.76.
Consider `C=CCN(C)C(=O)NCc1ccc(Br)c(F)c1`, for which the “% Inhibition” value was 2% and the Z score is -0.18.
For the compound `Cc1cc(NC(=O)c2ccc3ccccc3c2)n(-c2nc3c(c(=O)[nH]2)CCC3)n1`, the “% Inhibition” value is on record as 2% and the Z score is on record as -0.26.
As to `C[C@@]1(C(=O)NCc2ccccc2)Cn2nc(-c3ccccc3)cc2C(=O)N1C1CC1`, the “% Inhibition” value is 9% and the Z score is listed as -1.39.
Consider `C[C@@H]1CN(c2nc(C(F)F)nc3ccc(F)cc23)C[C@H](C)N1`, for which the “% Inhibition” value came to -4% and the Z score was 0.64.
As for `CCn1cc(-c2nc(-c3ccccc3C)no2)c(=O)c2cc(F)c(N3CCOCC3)cc21`, the “% Inhibition” value is recorded as 40% and the Z score is on record as -3.29.
The corresponding values for `COc1cc(C)c(-c2ccc(C(=O)N3CCCCCC3)cc2)cn1` are -10% and 1.56.
The corresponding values for `CO[C@H]1CN(C2CCN(C(=O)CCc3c[nH]c4ccccc34)CC2)C12CCOCC2` are -2% and 0.27.
Consider `COc1ccc(C(=O)NCCCc2nnc3ccccn23)o1`, for which the “% Inhibition” value came to -9% and the Z score is given as 1.7.
For `Cc1ccc(C(=O)Nc2cccc(N3CCCCCC3)c2)c(=O)[nH]1`, in that order: -12% and 1.57.
The corresponding values for `NS(=O)(=O)c1ccc(CCNc2nc(-c3ccccc3)nc3ccccc23)cc1` are 39% and 0.27.
For `COc1cc2cc(NC(C)=N)nc(C)c2cc1OC`, in that order: 15% and -1.95.
Turning to `CC(C)CNC(=O)CS(=O)(=O)Cc1ccccc1`, the “% Inhibition” value is listed as -6% and the Z score is on record as 1.18.
For `Cc1nn(-c2nc3ccccc3[nH]2)c(O)c1Cc1ccccc1`, the “% Inhibition” value is 63% and the Z score is -1.65.
As for `C=C1C2CCC3(C4C[C@@H]5[C@@]6(C)CCC[C@]5(C3[C@H]2O)[C@@H]4N(CC)C6)[C@@H]1O` (some centres undefined), the “% Inhibition” value was determined as 31% and the Z score was determined as -3.48.
For `Oc1ccccc1CCN[C@H]1CCc2ccc(F)cc21`, the “% Inhibition” value is given as 98% and the Z score was -18.88.
For `Cc1ccccc1-n1c(=O)n(C2CCCCC2)c(=O)c2c1ncn2Cc1ccccc1`, in that order: -1% and 0.09.
The corresponding values for `COc1ccc2nc(O)c(CCC(=O)N3CCCC3)cc2c1` are -20% and 3.74.
Take `CNc1cccc(C(=O)Nc2nncs2)n1`: the “% Inhibition” value is given as -13% and the Z score was found to be 1.62.
As for `N[C@H]1C[C@@H](c2cc(N3CCN(C4CCCCC4)CC3)nc(N3CCCC3)n2)C1`, the “% Inhibition” value was determined as 56% and the Z score is recorded as -8.12.
With `COc1nc(N[C@H]2CCCN(C)C2)ncc1F`, the “% Inhibition” value is on record as 3% and the Z score is recorded as -0.5.
As to `O=c1[nH]c2cc(Cl)c(S(=O)(=O)Cl)cc2[nH]1`, the “% Inhibition” value was 69% and the Z score is -7.82.
With `COCCCN(Cc1ccc(C(O)(c2ccc(OC)cc2)c2ccc(OC)cc2)o1)Cc1ccccc1OC`, the “% Inhibition” value is recorded as 3% and the Z score came to -0.38.
Turning to `CCC[N+]1(CC#C[C@@](O)(c2ccccc2)C2(C)CCCC2)CCCCC1`, the “% Inhibition” value stood at 51% and the Z score is recorded as -4.55.
The corresponding values for `CCc1cnccc1NC(=O)CCCC1CCOCC1` are -3% and 0.38.
For `COc1ccc(Cn2nnc3cc(C(=O)Nc4ccc(C)cc4C)ccc32)cc1`, in that order: -2% and 0.34.
For `O=C(CCc1c(F)cccc1Cl)N1CC(Nc2cnccn2)C1`, in that order: -6% and 0.7.
Regarding `O=C(N[C@@H]1CC[C@H]2CCOc3ccccc3C(=O)N3CCN(C4CCC(F)(F)CC4)C[C@H]3C(=O)NC[C@H]1O2)C1CCOCC1`, the “% Inhibition” value was 29% and the Z score worked out at -3.41.
In the case of `CCCN(CCC)C(=O)c1cc(F)ccc1OC`, the “% Inhibition” value is recorded as -10% and the Z score is listed as 1.09.
The corresponding values for `COCCN1C(=O)[C@@H]2C(Cc3ccc(O)cc3)NC3(C(=O)Nc4c(C)cc(C)cc43)[C@@H]2C1=O` (some centres undefined) are -3% and 0.41.
With `CC1(C)CO[C@@H](CC(=O)N2CCOC3(CCS(=O)(=O)CC3)C2)C1`, the “% Inhibition” value is reported as 0% and the Z score came out at 0.06.
As for `O=C(N[C@H]1C[C@@H]2C[C@H]1N(C(=O)c1ccccc1C(F)(F)F)C2)c1cccnc1`, the “% Inhibition” value is on record as 35% and the Z score is listed as -3.96.
`Cc1ncsc1CCN(C)CCn1cc[nH]c1=O`: the “% Inhibition” value is -15% and the Z score was 3.22.
As for `CC1(C)C(CNC(=O)CCn2cc(C(N)=O)c(=O)[nH]c2=O)C1(C)C`, the “% Inhibition” value is reported as 19% and the Z score was determined as -2.23.
For `CC(Nc1ccc(C#N)nc1)C1CCCOC1` (centres undefined), the “% Inhibition” value is on record as 1% and the Z score was determined as -0.15.
In the case of `O=C(CCC1CCCCC1)NC1CCN(c2cn[nH]c(=O)c2)CC1`, the “% Inhibition” value was -10% and the Z score is 1.05.
The corresponding values for `COc1nc(NCC[C@H]2CCCCN2C)ncc1F` are 3% and -0.58.
With `C[C@@H](NC(=O)NC1CCc2[nH]cnc2C1)c1ccc(F)cc1` (some centres undefined), the “% Inhibition” value is listed as -10% and the Z score stood at 1.89.
As for `O=C(Cc1ccc(F)cc1Cl)N[C@@H](Cc1ccncc1)C1CC(O)C1` (some centres undefined), the “% Inhibition” value worked out at -6% and the Z score was 1.08.
The corresponding values for `Cc1nn(-c2cnc(N)cn2)c(C)c1Cc1ccccc1` are -7% and 0.91.
For `Cn1c(C(=O)N2CC[C@H](N)C2)ccc1-c1ccccc1Br`, the “% Inhibition” value is reported as 0% and the Z score came out at 0.05.
As to `CCN(CC)C(=O)c1cnc2snc(C)c2c1N1CCC(C(=O)Nc2cc(F)ccc2F)CC1`, the “% Inhibition” value is listed as 6% and the Z score turned out to be -0.96.
In the case of `CN1CCN(S(=O)(=O)N2CCN(Cc3cccn3C)CC2)CC1`, the “% Inhibition” value is 7% and the Z score turned out to be -0.7.
For `CCc1onc(C)c1NCc1cnc(C(C)(C)C)s1`, the “% Inhibition” value is listed as 34% and the Z score turned out to be 0.74.
With `CCN1C[C@]2(CCCN(C(=O)c3ccccc3N3CCCC3)C2)CCC1=O`, the “% Inhibition” value is 7% and the Z score came to -1.03.
For the compound `Cc1ccc(-c2nnc(-c3nc(NCc4ccc(F)cc4)c4ccccc4n3)o2)cc1`, the “% Inhibition” value is recorded as -11% and the Z score is 2.05.
As to `COc1ccccc1-n1c(=O)n(C2CCCC2)c(=O)c2c1ncn2Cc1ccccc1Cl`, the “% Inhibition” value is recorded as 37% and the Z score is on record as -4.79.
`O=C(ON1C(=O)CCC1=O)c1cc2ccccc2[nH]1`: the “% Inhibition” value amounted to 61% and the Z score was -0.88.
With `Cc1c(-c2n[nH]c3c2CN(C(=O)c2csnn2)CC3)cccc1C(F)(F)F`, the “% Inhibition” value stood at -12% and the Z score is 1.03.

For orientation: % Inhibition means the change of the read-out against control, counted positive when it falls.
